Screens deposited in PubChem BioAssay by National Center for Advancing Translational Sciences (NCATS).
Shown are actives, neighbours in structure and some others; about 18% of the full set was active somewhere.
TDP1 cell noCPT – qHTS for Inhibitors of human tyrosyl-DNA phosphodiesterase 1 (TDP1): qHTS in cells in absence of CPT. DT40 Tdp1-/- hTDP1 cells, no CPT, ATP luminescence, 48 h. Potency, µM (top dose mostly 46.2 µM), for the others: at the highest dose activity change, negative = growth inhibition, actives largely listed as inhibitors. 420,000 compounds, 15% hits; also: nearly all actives have a fitted effect of over 55% in size
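DT40 Tdp1-/-;hTDP1 cells, no CPT (DMSO vehicle only), 400 cells/well; compounds pin-transferred; ≥48 hr, 37 °C; CellTiter-Glo 30 min RT dark, luminescence read.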
GCN5L2 inh – qHTS Assay for Inhibitors of GCN5L2; Histone acetyltransferase KAT2A (Homo sapiens), Q92830; GCN5L2 HAT assay, ThioGlo1 CoA-SH fluorescence; AID 504327, 2011; 390,000 compounds, 0.21% hits; Potency, µM (doses to about 58.9 µM), inactives show at the top dose activity change, negative = inhibition, actives largely listed as inhibitors
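qHTS, 1536-well. 20nM enzyme, pH 7.5 HEPES/EDTA/Tween-20 buffer; 15 min compound preinc., RT. Start: 75uM H3(1-25), 70uM AcCoA, 50uM ThioGlo1. Read Ex340/Em540 at t=0 (autofluorescence flag) and t=20 min.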
TDP1 block – qHTS Assay for Inhibitors of Tyrosyl-DNA Phosphodiesterase (TDP1) | 350,000 compounds, 0.28% hits | recombinant TDP1, AlphaScreen DNA substrate cleavage | Potency, µM (highest dose often 130 µM), for inactives: at the highest dose activity change, negative = inhibition, hits mostly inhibitors; also: nearly all actives have a fitted effect of over 40% in size
Target sequence (Q9NUW8 whole entry, looked up): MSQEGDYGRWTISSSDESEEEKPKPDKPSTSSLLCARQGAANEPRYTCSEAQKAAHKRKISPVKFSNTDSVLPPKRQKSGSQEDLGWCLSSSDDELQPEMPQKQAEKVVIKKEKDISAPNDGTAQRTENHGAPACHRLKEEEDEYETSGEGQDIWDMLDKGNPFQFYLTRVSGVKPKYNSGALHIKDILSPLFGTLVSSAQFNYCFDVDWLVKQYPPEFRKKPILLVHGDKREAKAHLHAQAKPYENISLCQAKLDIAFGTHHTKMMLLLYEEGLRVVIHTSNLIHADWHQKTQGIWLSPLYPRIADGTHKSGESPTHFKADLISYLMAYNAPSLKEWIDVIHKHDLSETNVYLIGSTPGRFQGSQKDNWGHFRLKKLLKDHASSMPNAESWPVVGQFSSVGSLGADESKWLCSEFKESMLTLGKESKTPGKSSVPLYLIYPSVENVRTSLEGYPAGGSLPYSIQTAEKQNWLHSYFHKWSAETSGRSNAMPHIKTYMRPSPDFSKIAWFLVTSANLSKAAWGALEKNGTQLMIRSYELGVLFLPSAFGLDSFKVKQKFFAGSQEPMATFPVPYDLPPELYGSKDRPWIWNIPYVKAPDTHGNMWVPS
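Compounds were preincubated with Tdp1 (1 nM final) for 15 min at room temperature before substrate (15 nM final) started a 5 min reaction; beads (10 ug/ml final) were then added for 10 min before AlphaScreen detection.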
DT40 TDP1 CPT – qHTS for Inhibitors of human tyrosyl-DNA phosphodiesterase 1 (TDP1): qHTS in cells in presence of CPT. chicken DT40 Tdp1-/-;hTDP1 cells + 20 nM CPT, ATP luminescence, 48 h. Potency, µM (doses to about 46.2 µM), inactives show at the top dose activity change, negative = growth inhibition, hits mostly inhibitors. 420,000 compounds, 12% hits. AID 686979, 2013; also: nearly all actives have a fitted effect of over 55% in size
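Chicken DT40 Tdp1-/- cells stably complemented with human TDP1 were seeded at 400 cells/well in medium containing 20 nM camptothecin, exposed to pin-transferred compounds, and grown at 37 °C for at least 48 hr. Viability was read as ATP luminescence.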
PLK1 PBD inh – qHTS for Inhibitors of PLK1-PDB (polo-like kinase 1 - polo-box domain): Primary Screen; Serine/threonine-protein kinase PLK1 (Homo sapiens), P53350; 360,000 compounds, 2.8% hits; Potency, µM, inactives show max response, negative = inhibition, actives largely listed as inhibitors; AID 720504, 2013; Plk1 PBD binding of FITC phosphopeptide, fluorescence polarization; also: series mostly up to about 57 µM; nearly all actives have a fitted effect of over 65% in size
VDR inh – Inhibitors of the vitamin D receptor (VDR): qHTS; VDR-SRC2-3 peptide fluorescence polarization, 2 h; 400,000 compounds, 0.93% hits; AID 504847, 2011; Potency, µM, for the others: max response, negative = inhibition, usual class: inhibitors; Vitamin D3 receptor (Homo sapiens), P11473
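Fluorescence polarization assay measuring small-molecule disruption of VDR binding to the coregulator peptide SRC2-3. Compounds were pin-transferred (23 nl) into the reagent mix and incubated 2 h at room temperature before reading.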
Numbers without * were called inactive; ? = inconclusive; · = not tested or not shown; ! = not confirmed by another sample; [ ] = another dose, or the depositor's remark. Calls follow the shape of the dose curve; as a rule, active = well fitted curve in the direction sought with a large enough effect; inconclusive = small, poorly fitted or top-dose-only effect, or another doubt; inactive = no such curve, though single readings can be large; an effect the other way counts as inactive or inconclusive. % is scaled to controls: 0 for no effect and ±100 for the full control effect; potency is read from the fitted curve at half-maximal effect.

SMILES	TDP1 cell noCPT	GCN5L2 inh	TDP1 block	DT40 TDP1 CPT	PLK1 PBD inh	VDR inh
Cn1nc(C(=O)NCCN2Cc3ccccc3OC(c3ccsc3)C2)c2ccccc2c1=O (stereo not drawn)	-9%	·	·	-13%[9.04 µM]	·	·
Cc1c(O)ccc2c1OC(C)(C)CC2	4µM*	·	·	5.6µM*	·	·
O=C(COc1ccccc1Cl)NNC(=O)c1ccc2c(=O)n3c(nc2c1)CCC3	1%	1%	-2%[56.1 µM]	-27%	-12%	1%
CC(/C=C/c1ccc2c(c1)OCO2)=N\NC(=O)c1cccc([N+](=O)[O-])c1	15µM*	-1%	8%	21µM*	-2%	-3%
Fc1ccc(-n2cc(-c3ccccc3)c3c(NC4CCCCC4)ncnc32)cc1	23µM*	-25%	3%	21µM*	·	-2%
CC[C@H]1NC(=O)[C@@H](NC(=O)c2ncccc2O)[C@@H](C)OC(=O)[C@H](c2ccccc2)NC(=O)[C@@H]2CC(=O)CCN2C(=O)[C@H](Cc2ccccc2)N(C)C(=O)[C@@H]2CCCN2C1=O	-8%	·	·	11%	·	·
COc1c(Cl)cccc1-c1cn2ccc(C)cc2n1	?	-2%	·	0%	0%	-7%
Cc1cc(=O)c2ccccc2[nH]1	-13%	-13%	-3%	-21%	-14%	28%
COc1ccc2c(=O)c3c(=O)n(Cc4ccco4)c(-c4ccco4)nc3oc2c1	?	-6%	45µM*	20µM*	?	-15%
O=c1c2oc3ccccc3c2n(Cc2cccc(Cl)c2)c(=O)n1Cc1ccco1	16µM*	-8%	8%	16µM*	·	4%
CC(C)(C)c1ccc(-n2ncc3c2CCCC3NC(=O)CCC2=NNC(=O)CC2)cc1 (stereo not drawn)	3.3µM*	·	·	9.2µM*	-9%	·
CCN(C(=O)CCc1nc(-c2ccc(C)cc2)no1)c1cccc(C(F)(F)F)c1	?	-17%	-2%	?	·	-8%
COC(=O)c1ccc(OCC2c3cc(OC)c(OC)cc3CCN2C(=O)c2ccc(OC)cc2)cc1 (stereo not drawn)	?	1%	10%	?	·	-3%
CC(C(=O)NCC1CCCCC1)N(C)Cc1ccc(Cl)cc1 (stereo not drawn)	18µM*	-7%	5%	?	-5%	2%
CCOc1ccc(-c2cn(-c3ccccc3OC)c(=S)[nH]2)cc1	18µM*	-5%	·	?	?	0%
COc1ccccc1/C=N/NC(=O)c1cccc2ccccc12	?	1%	·	23µM*	15µM*	79µM*
COc1ccccc1CNc1cc(-c2ccccc2C(F)(F)F)ncn1	1.5µM*	1%	·	1.3µM*	·	-20%
CCc1nc2c(OCCC3CCCCC3)cccn2c1N(C)C(=O)c1ccc(OC)cc1	21µM*	·	·	?	-2%	·
N[C@@H](C(=O)O)c1ccc(C(=O)O)c(C(=O)O)c1	-14%	-18%	40µM*!	-7%	·	1%
Cc1ccc2c(C)nc(N/C(N)=N/S(=O)(=O)c3ccccc3)nc2c1	-21%	-3%	-5%	-21%	-12%	-9%
CC(=O)c1sc(NC(=O)C(C)Oc2ccc3c(C)cc(=O)oc3c2)nc1C (stereo not drawn)	?	-3%	3%	-14%	-13%	-9%
CCOc1ccc(CCNC(=O)c2cccc(-n3c(C)nc4cccnc43)c2)cc1	16µM*	2%	8%	23µM*	·	3%
CCCCOc1cccc(C(=O)N(Cc2sccc2C)C2CCS(=O)(=O)C2)c1 (stereo not drawn)	15µM*	-8%	5%	?	·	3%
CN(CC(=O)Nc1n[nH]c(=S)s1)S(=O)(=O)c1cccc2cccnc12	5%	?	·	0%	30µM*	-1%
O=C(CCC1CCCN(C(=O)CCCc2ccccc2)C1)N1CCN(c2ccccn2)CC1 (stereo not drawn)	?	-1%	·	21µM*	0%	-10%
SMILES	TDP1 cell noCPT	GCN5L2 inh	TDP1 block	DT40 TDP1 CPT	PLK1 PBD inh	VDR inh
CCN(CC)CCOC(=O)c1ccc(N/C=C(/C#N)c2nc(-c3ccc(OC)cc3)cs2)cc1	4.6µM*	-10%	·	4.1µM*	-8%	26%
Cc1cc(C)c(NC(=O)c2ccc3nc(C(C)C)oc3c2)c(C)c1	?	-3%	1%	?	·	3%
Cc1ccc(OCCN2C(=O)c3ccccc3C2=O)cc1	4%	-2%	-6%	10%	-2%	10%
O=C(O)c1ccc(CN2C(=O)c3ccc(C(=O)O)cc3C2=O)cc1	18%	-15%	·	1%	7%	7%
CCOC(=O)N1CCc2c(sc3c2c(=O)n(Cc2ccccc2)c(=O)n3CC(=O)Nc2c(C)cccc2C)C1	?	-8%	-1%	?	·	5%
COc1ccc(NC(=O)N2CCN(c3nc(-c4cccc(OC)c4)cs3)CC2)cc1	18µM*	-9%	5%	23µM*	-12%	0%
Cc1ccccc1C(=O)Nc1cccc(C(=O)N/N=C/c2cc(Cl)cc([N+](=O)[O-])c2O)c1	?	-15%	-11%	?	-25%	-2%
Cc1occc1C(=O)NC(C)C12CC3CC(CC(C3)C1)C2 (stereo not drawn)	?	-7%	6%	?	-12%	-14%
CCN1CCN(c2cc(C)c3cc(NC(=O)Cc4ccc(OC)c(OC)c4)ccc3n2)CC1	-15%	-1%	1%	-18%	-1%	11%
CC(C)c1ccc(N(CC(=O)NC2CCCCC2)C(=O)CCC(=O)Nc2ccccn2)cc1	?	-4%	1%	?	2%	4%
Cc1ccc(CCNS(=O)(=O)c2ccc3c(c2)C(C(C)C)C(=O)N3)cc1 (stereo not drawn)	21µM*	9%	3%	?	·	1%
CC(Oc1ccccc1)C(=O)N1CCC2(CC1)Oc1ccc(F)cc1C(=O)C21CC(c2ccccc2)=NO1 (stereo not drawn)	-15%	·	·	?	21µM*	?
Cc1nn(-c2nnc(NC3CCCCC3)nn2)c(C)c1Br	-4%	-3%	8%	-8%	-3%	2%
